# Assay results reported in PubChem BioAssay AID504782 (NMMLSC, 2011).
# The other results are listed elsewhere or left out. Activity calls are given as the source filed them.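 Rule for the calls: active = inhibition of aptamer binding above 40%, about triple the noise seen with nonglowing compounds, on plates passing quality control; inactive = the rest.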
# Target: Beta-adrenergic receptor kinase 1 (Homo sapiens) (UniProt P25098)
# Assay: RNA aptamer-GRK2 binding blockers – biochemical, cherry pick 2, bead flow cytometry, confirmation (AID 504782);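 for inhibition of aptamer binding: negative values mostly come from compounds that fluoresce themselves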
# Settings: bead-bound GRK2, FAM-aptamer displacement; at 10 µM, stronger effect = higher value
# Sequence of Beta-adrenergic receptor kinase 1 (Homo sapiens) (P25098 whole entry, looked up): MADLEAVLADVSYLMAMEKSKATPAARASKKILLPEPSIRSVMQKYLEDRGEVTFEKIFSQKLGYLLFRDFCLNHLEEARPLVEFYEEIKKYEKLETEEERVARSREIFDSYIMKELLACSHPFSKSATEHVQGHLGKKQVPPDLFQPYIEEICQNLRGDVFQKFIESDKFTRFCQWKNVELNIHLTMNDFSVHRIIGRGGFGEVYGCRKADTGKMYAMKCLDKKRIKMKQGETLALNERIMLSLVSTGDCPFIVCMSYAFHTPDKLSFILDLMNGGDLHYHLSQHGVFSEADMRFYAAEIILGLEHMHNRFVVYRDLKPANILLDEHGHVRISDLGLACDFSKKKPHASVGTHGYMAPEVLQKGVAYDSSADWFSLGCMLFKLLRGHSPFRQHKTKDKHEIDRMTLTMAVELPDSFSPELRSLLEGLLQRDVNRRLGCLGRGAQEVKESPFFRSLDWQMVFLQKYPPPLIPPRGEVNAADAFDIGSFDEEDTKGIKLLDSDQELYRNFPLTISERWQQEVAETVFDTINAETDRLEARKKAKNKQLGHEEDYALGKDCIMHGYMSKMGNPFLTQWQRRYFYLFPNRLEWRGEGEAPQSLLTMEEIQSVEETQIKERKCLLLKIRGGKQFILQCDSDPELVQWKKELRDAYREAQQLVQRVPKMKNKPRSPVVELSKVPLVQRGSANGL
SMILES,inhibition of aptamer binding,outcome
O=[N+]([O-])c1ccccc1S(=O)(=O)Nc1cccc2cccnc12,7.36% (inactive),
CCOCCc1c(O)nc(SCC(=O)NCc2ccco2)[nH]c1=O,-20.9% (inactive),
O=C(CCS(=O)(=O)c1ccccc1)NC1CCCC1,1.15% (inactive),
CC1CCN(C(=S)NC2CC3CCC2C3)CC1 (configuration not stated),-12.2% (inactive),
O=C(C1CCCN(S(=O)(=O)c2ccc([N+](=O)[O-])cc2)C1)N1CCCCC1 (configuration not stated),-14.3% (inactive),
CCOc1ccc(OCC)c(NC(=O)CCS(=O)(=O)c2ccc(C)cc2)c1,-1.15% (inactive),
CN=C(Nc1cccc(S(=O)(=O)N2CCOCC2)c1)c1ccccc1,-13.4% (inactive),
CCc1nn(CCCN2CCN(c3cccc(Cl)c3)CC2)c(=O)n1CCOc1ccccc1,4.83% (inactive),
COc1ccc(Cl)cc1NC(=O)CCS(=O)(=O)c1cc2c(cc1C)NC(=O)CO2,-12.2% (inactive),
CCOC(=O)C1=C(N)N(c2ccc(C)cc2)C2=C(C(=O)CCC2)C1c1cccs1 (configuration not stated),,inactive
COCCn1c(N)c(NCc2ccccc2)c(=O)[nH]c1=O,-165% (inactive),
Cc1ccc(S(=O)(=O)CC(=O)Nc2sc(C)c(C)c2C(N)=O)cc1,-39.3% (inactive),
